The campaign covered roughly 5,500 compounds. About 2,000 (36%) were called active. Another 18% or so got no clear call; they are omitted. Cut-off read from the data, not from the text of the source: active = normalized growth mostly below about 0.91 (no sharp cut-off); inconclusive = no clear call, values can overlap the other calls; inactive = mostly above about 0.92. The list shows a part of the results.
Assay: chemical genetic growth profiling, strain panel (AID 1159580);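 note: tested at 20 µM; growth read once vehicle control cultures reached saturation at 30 °C; 1 = growth at the plate median or of vehicle wells; lower values mean less growth of the strain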
Settings: growth OD

Measured: normalized growth

O=c1[nH]cnc2nc[nH]c12
inactive: S. cerevisiae deletion strains, locus YJR066W, strain TOR1, hits give low values 0.979 | S. cerevisiae deletion strains, locus YJR075W, strain HOC1, hits give low values 1.01 | S. cerevisiae deletion strains, locus YKL009W, strain mrt4, hits give low values 0.974 | S. cerevisiae deletion strains, locus YKL068W, hits give low values 1.02 | S. cerevisiae deletion strains, locus YKL085W, strain MDH1 (second series), hits give low values 0.984 | S. cerevisiae deletion strains, locus YKL085W, strain MDH1, hits give low values 0.984 | S. cerevisiae deletion strains, locus YKL160W, strain elf1, hits give low values 1.01 | S. cerevisiae deletion strains, locus YKR001C, strain vps1, hits give low values 0.975 | S. cerevisiae deletion strains, locus YKR026C, strain gcn3, hits give low values 1.02 | S. cerevisiae deletion strains, locus YKR091W, strain srl3, hits give low values 1.02 | S. cerevisiae deletion strains, locus YLL001W, strain dnm1, hits give low values 1.01 | S. cerevisiae deletion strains, locus YLL026W, hits give low values 1.02 | S. cerevisiae deletion strains, locus YLL041C, strain sdh2, hits give low values 1.02 | S. cerevisiae deletion strains, locus YLR027C, strain aat2, hits give low values 1.01 | S. cerevisiae deletion strains, locus YLR039C, strain RIC1, hits give low values 1.01 | S. cerevisiae deletion strains, locus YLR058C, strain SHM2, hits give low values 1 | S. cerevisiae deletion strains, locus YLR102C, strain apc9, hits give low values 0.979 | S. cerevisiae deletion strains, locus YLR113W, strain HOG1, hits give low values 1.01 | S. cerevisiae deletion strains, locus YLR221C, strain rsa3, hits give low values 1.02 | S. cerevisiae deletion strains, locus YLR258W, strain gsy2, hits give low values 1.01 | S. cerevisiae deletion strains, locus YLR262C, strain YPT6 (second series), hits give low values 1.02 | S. cerevisiae deletion strains, locus YLR262C, strain YPT6, hits give low values 0.991 | S. cerevisiae deletion strains, locus YLR268W, strain sec22, hits give low values 0.971 | S. cerevisiae deletion strains, locus YLR320W, strain mms22, hits give low values 1.03 | S. cerevisiae deletion strains, locus YLR330W, strain CHS5, hits give low values 0.998 | S. cerevisiae deletion strains, locus YLR342W, strain FKS1 (second series), hits give low values 0.975 | S. cerevisiae deletion strains, locus YLR342W, strain FKS1, hits give low values 1.02 | S. cerevisiae deletion strains, locus YLR357W, strain rsc2, hits give low values 1.04 | S. cerevisiae deletion strains, locus YLR370C, strain arc18, hits give low values 1 | S. cerevisiae deletion strains, locus YLR371W, strain rom2, hits give low values 0.962 | S. cerevisiae deletion strains, locus YLR384C, strain iki3, hits give low values 1 | S. cerevisiae deletion strains, locus YLR418C, strain cdc73, hits give low values 0.994 | S. cerevisiae deletion strains, locus YML016C, strain PPZ1, hits give low values 0.995 | S. cerevisiae deletion strains, locus YML032C, strain rad52, hits give low values 0.988 | S. cerevisiae deletion strains, locus YML120C, strain ndi1, hits give low values 1.01 | S. cerevisiae deletion strains, locus YML124C, strain tub3, hits give low values 0.978 | S. cerevisiae deletion strains, locus YMR058W, strain fet3, hits give low values 1.02 | S. cerevisiae deletion strains, locus YMR078C, strain ctf18, hits give low values 0.997 | S. cerevisiae deletion strains, locus YMR125W, strain sto1, hits give low values 1.01 | S. cerevisiae deletion strains, locus YMR129W, hits give low values 1.01 | S. cerevisiae deletion strains, locus YMR205C, strain PFK2, hits give low values 1.02 | S. cerevisiae deletion strains, locus YMR223W, strain ubp8, hits give low values 0.985 | S. cerevisiae deletion strains, locus YMR231W, strain pep5, hits give low values 0.987 | S. cerevisiae deletion strains, locus YMR263W, strain SAP30, hits give low values 0.999 | S. cerevisiae deletion strains, locus YMR307W, strain GAS1, hits give low values 1.02 | S. cerevisiae deletion strains, locus YNL067W, strain RPL9B, hits give low values 1.02 | S. cerevisiae deletion strains, locus YNL071W, strain lat1, hits give low values 1.01 | S. cerevisiae deletion strains, locus YNL153C, strain GIM3, hits give low values 1.02 | S. cerevisiae deletion strains, locus YNL183C, strain NPR1, hits give low values 0.978 | S. cerevisiae deletion strains, locus YNL209W, strain ssb2, hits give low values 1.02 | S. cerevisiae deletion strains, locus YNL233W, strain BNI4, hits give low values 0.999 | S. cerevisiae deletion strains, locus YNL248C, strain rpa49, hits give low values 1.02 | S. cerevisiae deletion strains, locus YNL250W, strain rad50, hits give low values 0.977 | S. cerevisiae deletion strains, locus YNL271C, strain bni1, hits give low values 0.978 | S. cerevisiae deletion strains, locus YNL298W, strain CLA4, hits give low values 1 | S. cerevisiae deletion strains, locus YNL307C, strain MCK1, hits give low values 0.982 | S. cerevisiae deletion strains, locus YNL322C, strain KRE1 (second series), hits give low values 1.02 | S. cerevisiae deletion strains, locus YNL322C, strain KRE1, hits give low values 1.01 | S. cerevisiae deletion strains, locus YNR049C, strain mso1, hits give low values 1.03 | S. cerevisiae deletion strains, locus YNR052C, strain pop2, hits give low values 0.978 | S. cerevisiae deletion strains, locus YOL012C, strain htz1 1.01 | S. cerevisiae deletion strains, locus YOL147C, strain pex11, hits give low values 0.98 | S. cerevisiae deletion strains, locus YOR001W, strain rrp6, hits give low values 1.02 | S. cerevisiae deletion strains, locus YOR061W, strain CKA2, hits give low values 0.99 | S. cerevisiae deletion strains, locus YOR069W, strain VPS5, hits give low values 0.988 | S. cerevisiae deletion strains, locus YOR070C, strain gyp1, hits give low values 1.01 | S. cerevisiae deletion strains, locus YOR080W, strain dia2, hits give low values 1.03 | S. cerevisiae deletion strains, locus YOR083W, strain WHI5, hits give low values 1.01 | S. cerevisiae deletion strains, locus YOR106W, strain vam3, hits give low values 1.01 | S. cerevisiae deletion strains, locus YOR136W, strain idh2, hits give low values 0.973 | S. cerevisiae deletion strains, locus YOR144C, strain elg1, hits give low values 0.989 | S. cerevisiae deletion strains, locus YOR184W, strain ser1, hits give low values 0.98 | S. cerevisiae deletion strains, locus YOR231W, strain MKK1, hits give low values 1.02 | S. cerevisiae deletion strains, locus YOR265W, strain rbl2, hits give low values 1.03 | S. cerevisiae deletion strains, locus YOR270C, strain vph1, hits give low values 1.11 | S. cerevisiae deletion strains, locus YOR290C, strain snf2, hits give low values 1 | S. cerevisiae deletion strains, locus YOR316C, strain cot1, hits give low values 0.989 | S. cerevisiae deletion strains, locus YPL051W, strain arl3, hits give low values 1.03 | S. cerevisiae deletion strains, locus YPL055C, strain LGE1, hits give low values 1.03 | S. cerevisiae deletion strains, locus YPL078C, strain atp4, hits give low values 1.02 | S. cerevisiae deletion strains, locus YPL106C, strain sse1, hits give low values 0.994 | S. cerevisiae deletion strains, locus YPL240C, strain hsp82, hits give low values 1.01 | S. cerevisiae deletion strains, locus YPL256C, strain CLN2, hits give low values 0.996 | S. cerevisiae deletion strains, locus YPR119W, strain clb2, hits give low values 0.99 | S. cerevisiae deletion strains, locus YPR141C, strain kar3, hits give low values 0.977 | S. cerevisiae deletion strains, locus YPR163C, strain tif3, hits give low values 0.988 | S. cerevisiae deletion strains, locus YPR167C, strain met16, hits give low values 0.965 | S. cerevisiae deletion strains, strain wtn01, hits give low values 0.975 | S. cerevisiae strains, strain wild type, hits give low values 1
